According to PubChem BioAssay (NCATS):
Records with an inconclusive call do not appear. Where a call stands in place of a potency, no number is given. Active and inactive are the calls of the source. Calls come from the whole dose curve; as a rule, active = well fitted cell-killing curve with a large enough effect; inconclusive = small, poorly fitted or top-dose-only effect; inactive = no such curve, though single readings can be large or run the other way.

Experiment: Cell Viability - LYMP2-001 (AID 921);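 note: cells exposed to compound for 24 h at 37 °C; nearly all actives have a fitted effect of over 70% in size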
Conditions: LYMP2-001 lymphoblastoid cell viability; series mostly up to 92.2 µM
Excerpt: NIH Chemical Genomics Center [NCGC]
NIH Molecular Libraries Screening Centers Network [MLSCN]
National Institutes of Environmental Health Sciences [NIEHS]
National Toxicology Program [NTP]
We have developed a 1536-well cell-based assay for quantitative high throughput screening (qHTS) against a number of cell lines to determine in vitro cytotoxicity of small molecules. This particular assay uses a human lymphoblastoid cell line (LYMP2-001) purchased from Coriell Institute for Medical Research.
NCGC Assay Protocol Summary:
The CellTiter-Glo luminescent cell viability assay (Promega) is a homogeneous method to measure the number of viable cells in culture. The end point readout of this assay is based on quantitation of intracellular ATP, an indicator of metabolic activity, using the luciferase reaction. Luciferase catalyzes the oxidation of beetle Luciferin to oxyluciferin and light in the presence of ATP. The luminescent signal is proportional to amount of ATP present.
Using the CellTiter-Glo luminescent cell viability assay, the amount of cellular ATP was measured in the lymphoblastoid cell line with complete culture medium following compound treatment for 24 hours. The assay was performed in opaque white Kalypsys 1536-well plates. In the screen, tetraoctylammonium bromide was used as positive control. Library compounds were measured for their ability to cause acute toxicity in the cell line, as reflected by a decrease in intracellular ATP levels, in a concentration-dependent manner. […] AC50 values were determined from concentration-response data modeled with the standard Hill equation.
qHTS protocol for CellTiter Glo lymphoblastoid cellular assay
[Step] [Parameter] [Value] [Description]
1. Reagent; 5 uL; 2500 lymphoblastoid cells/well
2. Time; 5 hr; 37 C incubation
4. Controls; 23 nL; Tetraoctylammonium bromide 6.4pM to 92 uM
5. Time; 24 hr; 37 C incubation
6. Reagent; 5 uL; CellTiter Glo reagent
7. Time; 30 min; Room Temperature
8. Detection; Luminescence; Viewlux plate reader
Keywords: cell viability, cytotoxicity, lymphoblastoid cell line, luminescence, NTPHTS, NTPHTS_NCGC, NIEHS, DSSTox, MLSMR, MLSCN, NIH Roadmap, qHTS, NCGC
Potency is the fitted concentration of half-maximal effect.

SMILES | Potency
FC(Cl)(Cl)Cl | inactive
N#CC(O)c1ccccc1 (stereo not given) | inactive
C=CC(=O)OCCN(C)C | inactive
Cc1ccc(N)c(C)c1 | inactive
Clc1cccc2ccccc12 | inactive
OCC(Cl)CCl (stereo not given) | inactive
Clc1ccc(Cl)c(Cl)c1 | inactive
ClCCCCl | inactive
Cc1ccc([N+](=O)[O-])cc1 | inactive
Cc1ccc(N=C=O)cc1N=C=O | inactive
c1ccc(N=NNc2ccccc2)cc1 | inactive
Cc1ccc(N)cc1C | inactive
CN(C)C(=O)Nc1ccc(Cl)cc1 | inactive
COC(C)(C)C | inactive
Nc1ccc(Oc2ccc(N)cc2)cc1 | inactive
CCSC(=O)N1CCCCCC1 | inactive
N#C/C=C/C#N | 31.6 µM (active)
NNC(N)=S | inactive
Nc1ccccc1-c1ccccc1 | inactive
ClP(Cl)(Cl)(Cl)Cl | inactive

SMILES | Potency
O=C(O)c1cccc(Cl)c1 | inactive
c1ccoc1 | inactive
Cc1ccccc1[N+](=O)[O-] | inactive
Nc1cc(Cl)cc(Cl)c1 | inactive
CC(=O)[O-].CC(=O)[O-].CC(=O)[O-].[Cr+3] | inactive
Oc1c(Cl)cccc1Cl | inactive
CCNCC | inactive
ClCC(Br)CBr (stereo not given) | inactive
C=CC(=O)OCC(CC)CCCC (stereo not given) | inactive
CC(C)C#N | inactive
Nc1ccc(Cc2ccc(N)c(Cl)c2)cc1Cl | inactive
CC(=O)NNc1ccccc1 | inactive
N#CC(Cl)(Cl)Cl | inactive
C=C(Cl)CSC(=S)N(CC)CC | inactive
CC(C)CC(C)N (stereo not given) | inactive
O=[N+]([O-])c1ccc2c3c(cccc13)CC2 | inactive
Nc1cc(Cl)ccc1O | inactive
BrC(Br)Br | inactive
O=c1ccc(=O)[nH][nH]1 | inactive
CN(C)c1ccccc1 | inactive
